In publication PMC4336329 (PLoS ONE, 2015):
Screen size: about 310,000 compounds; about 14,000 (4.5%) showed an effect of 50% or more. Effects have a minus sign here. The list comes from a sample in which strong results are over-represented; it also holds similar structures and randomly drawn compounds.

molecular target: human ether-à-go-go-related gene (hERG) potassium channel (human, UniProt Q12809); assay: primary screen, population patch clamp on CHO cells stably expressing hERG; higher = less effect of the substance
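Note: peak tail current of the secondary pulse compared with the same well before compound.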

Chain of human ether-à-go-go-related gene (hERG) potassium channel (Q12809 whole entry, looked up): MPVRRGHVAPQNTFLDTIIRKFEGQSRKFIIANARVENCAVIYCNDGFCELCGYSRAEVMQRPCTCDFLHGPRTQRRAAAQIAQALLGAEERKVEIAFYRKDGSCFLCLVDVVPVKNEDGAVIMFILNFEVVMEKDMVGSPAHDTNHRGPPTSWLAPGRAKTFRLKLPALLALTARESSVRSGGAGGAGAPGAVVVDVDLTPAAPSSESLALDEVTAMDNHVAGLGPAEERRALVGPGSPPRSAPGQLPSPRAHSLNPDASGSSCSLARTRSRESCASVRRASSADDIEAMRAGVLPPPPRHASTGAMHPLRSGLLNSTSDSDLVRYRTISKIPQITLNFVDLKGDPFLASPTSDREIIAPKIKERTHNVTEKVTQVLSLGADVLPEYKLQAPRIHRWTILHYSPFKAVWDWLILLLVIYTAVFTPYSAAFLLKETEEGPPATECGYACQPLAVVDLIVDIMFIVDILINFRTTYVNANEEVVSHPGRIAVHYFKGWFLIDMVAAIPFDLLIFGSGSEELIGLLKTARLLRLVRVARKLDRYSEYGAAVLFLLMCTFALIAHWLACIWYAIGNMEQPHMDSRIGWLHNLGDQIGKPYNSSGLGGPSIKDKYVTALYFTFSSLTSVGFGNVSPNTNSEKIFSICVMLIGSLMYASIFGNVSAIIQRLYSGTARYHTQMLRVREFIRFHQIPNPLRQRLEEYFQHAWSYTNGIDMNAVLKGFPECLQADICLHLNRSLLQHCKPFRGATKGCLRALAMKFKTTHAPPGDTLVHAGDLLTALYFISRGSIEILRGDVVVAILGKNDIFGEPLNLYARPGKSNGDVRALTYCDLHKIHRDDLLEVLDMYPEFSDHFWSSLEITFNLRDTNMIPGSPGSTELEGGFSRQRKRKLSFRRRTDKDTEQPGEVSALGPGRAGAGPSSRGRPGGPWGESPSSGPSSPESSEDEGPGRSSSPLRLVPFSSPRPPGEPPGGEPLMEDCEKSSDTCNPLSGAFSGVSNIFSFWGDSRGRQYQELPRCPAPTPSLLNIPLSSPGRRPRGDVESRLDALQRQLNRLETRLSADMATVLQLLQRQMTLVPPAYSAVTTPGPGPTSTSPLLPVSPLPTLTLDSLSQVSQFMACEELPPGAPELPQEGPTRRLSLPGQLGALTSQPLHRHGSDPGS

SMILES	hERG current change (%, negative = inhibition) at 10uM [%]
CC(=O)Nc1ccccc1NC(=O)C/C(C)=N/NC(=O)c1ccccn1	16.1
Br.COc1ccc(C2=CSC3=NCCN23)cc1OC	-6.58
CC1CCN(CCCCOc2cccc(C(C)C)c2)CC1.O=C(O)C(=O)O	-71.7
CCOc1ccc(S(=O)(=O)N2CCCC(C(=O)N3CCN(c4ccccc4)CC3)C2)cc1 (stereo not drawn)	-56.3
CCC(CC)CN1C(N(C)C)=NC[C@@H]1CC(C)C	-4.65
CC(C)n1nc(C(=O)OCn2nnc3ccccc3c2=O)c2ccccc2c1=O	10.2
CCOC(=O)C1=C(N)Oc2c(oc(CO)cc2=O)C1c1c(F)cccc1Cl (stereo not drawn)	0.47
O=C(c1ccc(F)cc1)N1CCCC(c2nc(-c3cccs3)no2)C1 (stereo not drawn)	-18.5
C=CCn1cc(C(=O)NCCCN(CC)CC)c(=O)c2cc(S(=O)(=O)N3CCC(C)CC3)ccc21	-53.7
O=C(NCc1cccs1)C1CCN(S(=O)(=O)c2ccc3c(c2)OCCO3)CC1	16.5
COCCN1CN=C(Nc2nc3ccccc3o2)NC1	13.5
Cc1ccccc1S(=O)(=O)NCc1cccnc1	5.17
CCCn1c(C)cc(C(=O)Cn2nnc3ccccc3c2=O)c1C	-34.7
CC(=O)c1cccc(OCc2cc(C(=O)NCCC3=CCCCC3)no2)c1	7.85
N#Cc1ccc(CN2CCN(CC(=O)Nc3ccccc3C(=O)NC3CC3)CC2)cc1	-77.9
O=C(O)/C=C/c1ccc2c(c1)OCCO2	-25
COc1ccc(C(=O)N2CCN(C3CCN(Cc4ccccc4)CC3)CC2)cc1OC	-42.8
COc1nc(Oc2ccc(=O)n(C)n2)nc(N(C)C)n1	0.595
COc1ccc(C(=O)CCN2CCN(c3ccccc3OC)CC2)cc1.Cl	-50.3
O=c1c(Cl)c(NCC2CCCO2)cnn1C12CC3CC(CC(C3)C1)C2 (stereo not drawn)	-29.3
O=C(C1=C[C@H](c2ccc(C(F)(F)F)cc2)C[C@H](OCCCCO)O1)N1CCN(Cc2ccccc2)CC1	-49.6
CN(C)CCCNCCCNC(=O)/C(=N\O)c1ccccc1	6.64
CC(=O)Nc1ccc(S(=O)(=O)NCCCN2CCOCC2)cc1	16
Cc1ccc(-c2nn3c(C)nnc3c3ccccc23)cc1S(=O)(=O)NC(C)c1ccccc1 (stereo not drawn)	-50.8

SMILES	hERG current change (%, negative = inhibition) at 10uM [%]
CC(C)NC(=O)CN1C(=O)C(=O)c2ccccc21	-9.78
COc1ccccc1CN1C[C@@H]2C[C@@H](c3ccccc3OC)N3CCC[C@@]23C1=O	-14
COc1ccc(-c2ccc(C#N)c(SCC(=O)Nc3sc4c(c3C#N)CCC4)n2)cc1OC	10.3
CCOc1ccccc1NC(=S)N1CCC(NC(=O)NC23CC4CC(CC(C4)C2)C3)CC1	-13.7
COc1ccccc1C(CNC(=O)c1ccco1)N1CCCC1 (stereo not drawn)	1.23
CCCNC(=O)C1CCN(S(=O)(=O)c2ccc(Br)cc2)CC1	-1.78
Cc1cc(C)c2cc(CN(CCN3CCCC3)C(=O)Nc3ccc(F)cc3)c(=O)[nH]c2c1	-74.4
Cc1cccc(Nc2ncnc3ccccc23)c1.Cl	-5.93
CN1CCN(CC(=O)Nc2cccc([N+](=O)[O-])c2)CC1	3.24
Cc1ccc(NC(=S)N(CCCN2CCOCC2)Cc2ccco2)cc1	4.36
COc1cc(/C=N/n2cnnc2)ccc1OC(=O)c1ccncc1	8
CCOC(=O)C1C(c2ccc(O)c(OCC)c2)NC(=S)NC1(O)C(F)(F)F (stereo not drawn)	-12.5
Cl.O=C(NCCN1CCN(c2ccccc2)CC1)c1ccccc1F	-11
CN(CC(=O)Nc1c(Cl)cccc1Cl)C(=O)c1ccncc1	19.4
Cc1ccc2c(CN3CCCCC3)cc(=O)oc2c1C	-1.49
CN(C)S(=O)(=O)c1cccc(C(=O)Nc2cc(Cl)cc(Cl)c2)c1	4.25
CC1CCCC(C)N1C(=O)COC(=O)C12CC3CC(CC(Cl)(C3)C1)C2 (stereo not drawn)	-18.2
Cc1ccc(C)c2[nH]c(=O)c(CN(CCCN(C)C)C(=O)NCc3ccccc3)cc12	-52.2
O=C(O)C(=O)O.O=C(c1ccccc1)N1CCN(Cc2ccccc2)CC1	-9.23
Cc1ccc(C)c2c1cc(C)c1nnc(SCC(=O)c3cccs3)n12	-61.5
C=CCOc1ccccc1C1C2=C(CC(C)(C)CC2=O)Nc2c1c(=O)n(C)c(=O)n2C (stereo not drawn)	-3.8
COc1ccc2nc(C)cc(N/N=C/c3ccccc3)c2c1	-17.1
Cc1c(C(=O)NCCSCc2cccc(C(F)(F)F)c2)cnn1-c1ccc(Cl)cc1	-30.6
O=C(CN1CCC(n2nnc3cc(F)ccc32)CC1)Nc1ccc2c(c1)CCC2	-21.3

SMILES	hERG current change (%, negative = inhibition) at 10uM [%]
O=C(C1CCN(S(=O)(=O)c2cnc[nH]2)CC1)N1CCN(c2ccc([N+](=O)[O-])cc2)CC1	-1.78
COc1ccc(-n2nc(C(=O)NCC(=O)NCCCN3CCCCCC3)c3ccccc3c2=O)cc1Cl	-56
CCOC(=O)c1[nH]c2ccc(Br)cc2c1NC(=O)CCN1CCCC(C)C1 (stereo not drawn)	-73.1
CC(C)Sc1nnc(-c2c[nH]c3ccccc23)n1C	1.3
Cc1cc(C)cc(N(C(=O)c2snc(C(N)=O)c2N)C(C(=O)NCC2CCCO2)c2cccs2)c1 (stereo not drawn)	-18.7
CCC1C(=O)N=C(SCC(=O)Nc2cccc3ccccc23)NC1=O (stereo not drawn)	-7.84
CC(C)CN1CCN(Cc2cccc3nccnc23)CC1CCO (stereo not drawn)	-8.4
Cc1ccc(NCc2nnc(SCC(=O)Nc3cccc(O)c3)n2CC2CCCO2)c(C)c1 (stereo not drawn)	-68.2
COc1ccccc1CNC(=O)Cn1nnc(-c2ccncc2)n1	1.05
O=C(CSc1nc2ccccc2c(=O)n1Cc1ccco1)c1ccc(F)cc1	9.22
Cc1sc(NC(=O)c2ccco2)c(C(c2cccnc2)N2CCCC2)c1C (stereo not drawn)	-8.45
Cc1ccc(C(C(=O)NC2CCCC2)N(C(=O)c2csnn2)C2CCCC2)o1 (stereo not drawn)	-4.91
O=S(=O)(c1cccc(C(F)(F)F)c1)N1CCN(C(=S)NCc2ccco2)CC1	-5.8
CC(C)CN1CCC(=O)N([C@H](CSc2ccc(Br)cc2)c2ccccc2)CC1	-63.9
Cc1ccc2[nH]c(=O)c3cc(C(=O)NCC4CCCO4)sc3c2c1 (stereo not drawn)	-3.5
COc1ccc(F)cc1S(=O)(=O)NCC(c1ccco1)N1CCc2ccccc2C1 (stereo not drawn)	-30.4
CCOC(=O)CC1C(=O)NCCN1C(=O)c1c(F)cccc1F (stereo not drawn)	16.1
Cc1ccc2nc3c(c(N)c2c1)CCN3c1ccccc1.O=C(O)C(=O)O	-35.4
CCOC(=O)c1cc(-c2ccc([N+](=O)[O-])cc2)nc2c1c(=O)[nH]c(=O)n2Cc1ccccc1	11.9
COc1ccc(Cc2noc(CN3CCN(C4CCc5ccccc5C4)CC3)n2)cc1OC (stereo not drawn)	-68.8
COc1ccc(CCN(C)CC(=O)Nc2c(C)cc(C)cc2C)cc1OC.Cl	4.26
O=C(C1=C[C@H](c2ccccc2)C[C@H](OCCCCO)O1)N1CCN(Cc2ccccc2)CC1	-38.9
CCOC(=O)C1CCCN(C(=O)CCCn2nnnc2CN2CCC(C)CC2)C1 (stereo not drawn)	-8.13
COc1cc(/C=C/C(=O)Nc2ccc(C)cc2)cc(OC)c1OC	-2.49

SMILES	hERG current change (%, negative = inhibition) at 10uM [%]
O=C(NCC(c1ccco1)N1CCc2ccccc2C1)c1ccc(Cl)cc1 (stereo not drawn)	-47.8
COc1ccc(NC(=O)CN(C)C(=O)c2ccc3[nH]c4c(c3c2)CC(C)CC4)cc1 (stereo not drawn)	7.28
CC(C)(C)n1nnnc1C(c1cccnc1)N1CCN(c2ccccc2)CC1 (stereo not drawn)	-8.19
O=C1NC(=O)C(=Cc2ccc(N3CCOCC3)cc2)C(=O)N1	12.9
CC(=O)c1cccc(CN2CCC(n3nccc3NC(=O)c3ccc4c(c3)OCO4)CC2)c1	-7.62
CC(=O)c1ccc(NC(=S)N(Cc2ccccc2)C(C)C2CC2)cc1 (stereo not drawn)	5.51
CC(C(=O)NCCCc1ccccc1)n1cccc1C(=O)c1ccccc1 (stereo not drawn)	-5.48
Cc1ccc(S(=O)(=O)NC23CC4CC(CC(C4)C2)C3)cc1	3.97
COc1ccc(OC)c(/C=C2\S/C(=N/NC(=O)c3ccc4ccccc4c3)NC2=O)c1	16.5
Cc1cc(C)n(CCOc2ccc(Br)cc2)n1	1.08
O=C(CNC(=O)c1ccco1)OCc1ccc(Br)cc1	2.8
CS(=O)(=O)N(CC(=O)Nc1ccccc1C(=O)N1CCCC1)c1cccc([N+](=O)[O-])c1	-13.2
CCC(NC(=O)C1CCCO1)c1ccccc1 (stereo not drawn)	22.8
CCOC(=O)C1CCN(C(=O)CNC(=O)c2nn(-c3ccc(OC)c(OC)c3)c(=O)c3ccccc23)CC1	-2.02
CCCCCOC(=O)C1=C(C)NC(=O)NC1c1ccc2c(c1)OCO2 (stereo not drawn)	6.41
COc1ccc(S(=O)(=O)NCC(c2cccnc2)N2CCN(Cc3ccccc3)CC2)cc1 (stereo not drawn)	-58.5
COc1ccc(OCC(=O)N2CCN(Cc3ccc(SC)cc3)CC2)cc1.O=C(O)C(=O)O	-50.9
CC(NC(=O)c1cccc(N(C)C)c1)c1ccc(-n2ccnc2)cc1 (stereo not drawn)	-68.3
CCN(C(=O)CSc1nnnn1-c1ccccc1OC)C1CCS(=O)(=O)C1 (stereo not drawn)	21.2
COCCNC(=O)CCc1nnc(Cc2ccc(-c3ccccc3)cc2)o1	14.5
O=C(CCN1C(=O)[C@@H]2Cc3ccccc3CN2C1=O)NCc1ccc(Cl)cc1	-64.2
